Source: PubChem BioAssay
This is one part of a sample in which hits are shown more often than they occur.
TTR transcr act: TTR transcription activators in neuroblastoma reporter cells, primary screen, cell-based, luminescence, SH-SY5Y, TTR promoter Gaussia luciferase. 100% = recombinant luciferase protein wells. AID 1117267, 2014. 92,000 compounds, 1.3% hits. activation, % at 16.7 µM;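 active = activation above the mean of all tested compounds plus 3 SD, cut at about 9.5% in these data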;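 also: cells exposed to compounds for one day before reading; 0% = median of all test compound wells on the plate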
HuH7 TTR inh: TTR promoter reporter inhibitors in hepatoma cells, counter-screen for TTR transcription activator project, cell-based, luminescence, HuH7 hepatoma; shares compounds with TTR transcr act; inhibition, % at 16.7 µM; HuH7 TTR promoter-Gaussia luciferase reporter; 1,100 compounds, 4% hits;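 active = average inhibition above the solvent-only control wells' mean plus 3 SD, cut at about 15% in these data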;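 also: 0% = cells with DMSO only and 100% = cells with inhibitor control FD; inhibitors lower well luminescence so higher value means more inhibition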
TTR up confirm: TTR transcription activators, retest, confirmation, cell-based, luminescence, SH-SY5Y, triplicate | shares compounds with TTR transcr act | SHSY5Y TTR promoter Gaussia luciferase; 100% = purified Lucia enzyme wells, no cells | activation, % at 16.7 µM | 1,100 tested, under 10 active;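 active = mean activation above a set limit taken from the earlier primary screen, cut at about 11% in these data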;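 also: 0% = DMSO-treated cells and 100% = recombinant Lucia luciferase without cells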
Starred values were filed as active, the others as inactive.

SMILES | TTR transcr act | others
CSc1ncccc1C(=O)OCc1c(F)cccc1Cl | 0
Cc1cccc(C)c1NC(=O)CNC(=O)C1CCCN(C(=O)c2ccc(Cl)cc2)C1 (stereo not given) | 26* | HuH7 TTR inh=-7;TTR up confirm=-1
C=CCNC(=S)Nc1sc2c(c1C(=O)OCC)CC(C)(CC)OC2 (stereo not given) | 0
C=CCN(CC=C)C[C@@H]1CSCCS(=O)(=O)N1 | 0
CCC(C)NCCCCOc1ccc(Br)cc1 (stereo not given) | 10* | HuH7 TTR inh=-6;TTR up confirm=0
Cc1cc2nc(-c3cccc(Cl)c3)c(CC3CCCCC3)n2c(C)c1Br | 2
COc1cccc(C2CC(c3cccs3)=NN2C(=S)Nc2ccccc2)c1OC (stereo not given) | 2
COP(=O)(O)C[C@@H]1CCc2cc(C)cc([C@H](CC(C)C)NC(=O)OCc3ccccc3)c2O1 | 1
CC(C)NC(=S)NC(=O)/C=C/c1cccc2ccccc12 | 17* | HuH7 TTR inh=-4;TTR up confirm=-1
O=C(Nc1ccc(F)c(C(F)(F)F)c1)Nc1nnc(-c2ccncc2)s1 | -1
Cc1ccc(N(CC(=O)NCC2CCCO2)C(=O)CCC(=O)Nc2nccs2)cc1C (stereo not given) | 0
Cc1cc(NC(=O)c2cccc(F)c2)no1 | 8
Cc1cc(N2CCN(C(=O)c3ccco3)CC2)n2ncnc2n1 | -2
Cc1nc(-c2ccc(C#N)cc2)cs1 | 1
CC(C)(C)OC(=O)N[C@H]1C=C[C@@H](CC(=O)OCC(F)(F)F)C1 | 1
COc1ccc(OC)c(NC(=O)C2CCC(CNc3c(N4CCC(C)CC4)c(=O)c3=O)CC2)c1 (stereo not given) | 15* | HuH7 TTR inh=1;TTR up confirm=2
O=C(NC1CCCCN(Cc2ccc(Cl)cc2)C1=O)c1ccccn1 (stereo not given) | -1
O=C(OCc1cn(Cc2ccccc2C(F)(F)F)nn1)N1CCOCC1 | 3
Cn1ccc2c(-c3ccc(C(C)(C)C)cc3)cc3c(c21)C1CCC3C1 (stereo not given) | -1
O=C(c1ccc(F)cc1)c1cnc(Nc2ccccc2)s1 | 15* | HuH7 TTR inh=-5;TTR up confirm=0
O=C(NNC(=O)c1cnccn1)c1ccc(Cl)cc1 | -2
Cc1cccc(C)c1NC(=O)COC(=O)c1cc(=O)[nH]c2ccccc12 | -2
C=CCn1c(-c2ccccc2)nc(=S)c2c1CCCC2 | 11* | HuH7 TTR inh=3;TTR up confirm=0
COC(=O)[C@]12C[C@H](CC(=O)NCc3cccc4ccccc34)C(=O)N(Cc3ccc(Cl)cc3Cl)C1=C[C@H](C1CCCC1)O[C@@H]2C | -1
O=S1(=O)c2c(cccc2N2CC[C@H](O)C2)O[C@H]2CCN1C2 | 1
SMILES | TTR transcr act | others
O=C(CSc1nnc(-c2ccco2)o1)c1ccc([N+](=O)[O-])cc1 | 0
O=C1CCC[C@H]2C[C@H](NCc3ccc(Br)cc3)CC[C@]23CCCN13 | 0
CCCC[C@H](C(=O)N(CC)c1ccccc1)[C@@H](O)c1ccc(Cl)cc1 | 0
Cc1csc(NC(=O)c2nc3nccc(C)n3n2)n1 | 11* | HuH7 TTR inh=-8;TTR up confirm=-1
Cc1c(N(C)C(=O)c2ccc3c(c2)OCO3)c(=O)n(-c2ccccc2)n1C | -2
COC(=O)[C@]12C[C@H](CC(=O)NCCCCc3ccccc3)C(=O)N(Cc3cccc4ccccc34)C1=C[C@H](C(C)(C)C)O[C@@H]2C | -1
CCc1ccc(-c2cc3c(=O)n(CC(=O)NCCN4CCCCC4C)nc(C)n3n2)cc1 (stereo not given) | 5
O=[N+]([O-])c1cc(Cl)ccc1-c1nc(-c2ccncc2)no1 | 10* | HuH7 TTR inh=-3;TTR up confirm=0
NC(=O)[C@@H]1CCCN1C(=O)c1cc(COc2ccc3c(c2)CCCC3)on1 | 10* | HuH7 TTR inh=-8;TTR up confirm=-1
CCCNC(=O)C1(C)CCN(Cc2cc(C(F)(F)F)ccc2Cl)C1 (stereo not given) | 0
COc1ccc(C(=O)C2CCCN(C(=O)c3ccccc3C(C)=O)C2)cc1F (stereo not given) | -1
CCN(CC)S(=O)(=O)c1ccc(N2CCOCC2)c(NC(=O)Cc2ccc(Cl)cc2)c1 | -3
S=c1[nH]nc(CSc2nc3ccccc3s2)o1 | 14* | HuH7 TTR inh=-10;TTR up confirm=-1
O=S1(=O)c2c(cccc2N2CCC[C@@H]2CO)O[C@H]2CCN1C2 | 4
Cn1nc(CC(=O)NC2CCCCCC2)c2ccccc2c1=O | 1
CCN(CC)CCNC(=O)Cc1nn(Cc2ccccc2)c(=O)c2ccccc12 | 0
O=C(c1ccc(F)cc1)n1ccc2ccc(-c3ccc4ccn(Cc5ccccc5)c4c3)cc21 | 1
Cc1cc(NC(=O)CSCC(=O)OCc2nnc(-c3ccc(F)cc3)o2)no1 | -1
CC1CCc2sc3nc(NCc4ccco4)n4ncnc4c3c2C1 (stereo not given) | 2
